BH1578 lux ind: induces V. cholerae light production without autoinducers; V. cholerae BH1578 lux reporter, luminescence, 6 h; activation, % at 18.7 µM; 350,000 tested, 0.16% active; AID 588436; in the data active means activation mostly above about 9.7%, no sharp cut-off
FBA Mtb inh: inhibitors of M. tuberculosis fructose-bisphosphate aldolase; P9WQA3; purified M. tuberculosis FBA, fluorescence read-out; inhibition, % at 1 µM; 360,000 tested, 2.3% active; AID 588726; in the data active means inhibition above about 27%;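 further: 0% = vehicle and 100% = reference inhibitor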
Target sequence (P9WQA3 whole entry, looked up): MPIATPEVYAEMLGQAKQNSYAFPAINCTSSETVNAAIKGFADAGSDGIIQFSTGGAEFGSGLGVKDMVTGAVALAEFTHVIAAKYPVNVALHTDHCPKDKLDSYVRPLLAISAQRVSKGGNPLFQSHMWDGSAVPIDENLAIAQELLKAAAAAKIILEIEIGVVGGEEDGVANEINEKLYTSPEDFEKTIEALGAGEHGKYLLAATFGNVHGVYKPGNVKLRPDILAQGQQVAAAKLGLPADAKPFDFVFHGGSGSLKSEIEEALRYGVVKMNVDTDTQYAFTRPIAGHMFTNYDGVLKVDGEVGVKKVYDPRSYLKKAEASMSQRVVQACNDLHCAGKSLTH
3CLpro inhibitor: SARS-CoV 3CLpro protease inhibition. P0C6X7. recombinant SARS-CoV 3CLpro, quenched FRET peptide cleavage. inhibition, % at 6 µM. 290,000 tested, 0.14% active. AID 1706; in the data active means inhibition above about 12%
GDH-TPI inh: counter-screen for M. tuberculosis FBA inhibitors: GDH-TPI coupled enzymes. 360,000 tested, 1.2% active. GDH-TPI coupled enzyme counterscreen, NADH absorbance. inhibition, % at 4.8 µM; in the data active means inhibition above about 30%;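 further: 0% = DMSO wells and 100% = wells lacking the enzyme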
PrPC surface inh: cell surface PrPC inhibition, primary TR-FRET screen; P04156; TR-FRET read-out; inhibition, % at 13.8 µM; 370,000 tested, 0.43% active; AID 720596; in the data active means inhibition above about 24%; further: 0% = median of the test wells and 100% = reference compound wells
* = called active by the depositor; i = inactive; . = not tested or not shown; + = active, no number. Hits are enriched below; roughly 3.9% of the tested compounds scored in any of these assays.

SMILES | BH1578 lux ind | FBA Mtb inh | 3CLpro inhibitor | GDH-TPI inh | PrPC surface inh
Nc1ccn(CC(=O)NCCNc2ccc([N+](=O)[O-])cn2)c(=O)n1 | 1 | 3 | . | 33* | -10
CC(Sc1nc(-c2ccco2)nc2c1c(=O)n(C)c(=O)n2C)C(=O)O (stereo unspecified) | 0 | -2 | 1 | 32* | -2
Cc1ccn(C(=O)c2cc3cc(Cl)ccc3oc2=O)n1 | i | 3 | 0 | 9 | 2
C(=N\N1CCOCC1)/c1nc(-c2ccccc2)n2ccccc12 | i | 1 | -1 | 34* | 4
COc1cccc(C(=O)Nc2nnc(-c3ccccc3)s2)c1 | -1 | 19 | 0 | 36* | 10
CNc1cncc(-c2ccc(CN(C)C)cc2)n1 | -4 | + | . | 6 | -3
CCOC(=O)[C@@H](NC(=O)/C=C/[C@H]1O[C@@H](n2ccc(=O)[nH]c2=O)[C@H](O)[C@@H]1O)C(C)C | . | -2 | . | . | 4
O=C(c1ccc(-n2cncn2)c2ccoc12)N1CCOCC1 | 0 | -4 | . | -3 | -9
COc1ccc(NS(=O)(=O)c2cccc(C(=O)NNC(=O)CNC(=O)c3ccco3)c2)cc1 | -1 | 0 | -4 | -8 | 6
Cc1c(Cc2ccccc2)c(=O)oc2cc(O)cc(O)c12 | i | 114* | 2 | 12 | 13
CCN(CC)CCC12CC(C)OC1=Nc1ccccc1NC2=O (stereo unspecified) | . | 1 | . | . | -9
O=C(N/N=C/c1ccc([N+](=O)[O-])cc1)c1cc(C2CC2)nc2ccccc12 | 0 | -5 | 2 | 33* | -6
CCOC(=O)c1ccc(N2C(=O)CC(N3CCC(O)(c4ccc(Br)cc4)CC3)C2=O)cc1 (stereo unspecified) | 0 | 0 | 5 | 8 | 8
N#Cc1c(-c2ccccc2)cc2nc3ccccc3n2c1N | 0 | 147* | 3 | 23 | -5
O=C(N/N=C/c1cccc2ccccc12)c1cccc(F)c1 | i | -2 | 0 | 34* | 1
CCOc1ccc(C2OC34CCCCC3C(C#N)(C#N)C2(C#N)C(=N)O4)cc1OC (stereo unspecified) | i | 75* | -2 | -3 | .
COCCNC(=O)C1(C)CCCN(C(=O)c2cc(OC)c(OC)c(OC)c2)C1 (stereo unspecified) | -1 | 1 | . | 10 | -6
COc1ccc(CSC2=C(C#N)C(=O)NC3(CCCCC3)S2)cc1 | i | -3 | . | 34* | 1
CCn1cc(/C=C(\NC(=O)c2ccccc2F)C(=O)N2CCN(C)CC2)c2ccccc21 | -2 | 1 | . | 39* | -7
CC(/C=C/c1ccc2c(c1)OCO2)=N\NC(=O)C(O)c1ccccc1 (stereo unspecified) | -1 | -1 | -3 | 28 | -1
COc1ccc(C(=O)Nc2nc(-c3ccccn3)cs2)cc1S(=O)(=O)N1CCOCC1 | i | 2 | . | 10 | 2
CNc1cncc(-c2ccc(S(C)(=O)=O)cc2)n1 | i | 171* | . | 16 | -27
COc1ccc(N/C=C2\CCc3ccccc3C2=O)cc1 | 1 | -7 | 34* | -3 | 5
N=c1c(C(=O)NCc2ccc(F)cc2)cc2c(=O)n3ccccc3nc2n1CC1CCCO1 (stereo unspecified) | 5 | + | -3 | 13 | -45
CN(C)c1ccc(C=O)c(Oc2ccccc2)c1 | i | -2 | . | 38* | 11
SMILES | BH1578 lux ind | FBA Mtb inh | 3CLpro inhibitor | GDH-TPI inh | PrPC surface inh
O=C(OC12CCCN(C1)/C(=C/c1cccc(Cl)c1)C2)c1ccno1 (stereo unspecified) | . | . | . | . | 3
O=C(Nc1cc(S(=O)(=O)N2CCOCC2)ccc1N1CCCCC1)c1ccccc1Br | i | 1 | . | -2 | 7
O=C(CSc1ccsc1[N+](=O)[O-])NCCc1ccccc1 | 4 | + | 4 | 4 | -24
Cc1c(C)c2c(OCC(=O)O)cc3c(c2oc1=O)CCC(C)(C)O3 | 2 | + | -4 | 9 | 3
O=c1c(O[C@@H]2O[C@H](CO)[C@@H](O)[C@H](O)[C@H]2O)c(-c2ccc(O)cc2)oc2cc(O)cc(O)c12 | -4 | 4 | . | 37* | .
CC(C(=O)N1CCN(c2ccccc2)CC1)c1ccc([N+](=O)[O-])cc1 (stereo unspecified) | i | -2 | 0 | 20 | -17
O=C1c2ccccc2NC(c2ccc(O)c(O)c2)N1c1ccccc1Cl (stereo unspecified) | 0 | 6 | 4 | 41* | -6
Cn1c(SCC(=O)Nc2ccccc2F)nnc1-c1cc2ccccc2o1 | 0 | 0 | 3 | -6 | 0
Cc1ccccc1OCC(=O)Nc1ccncc1 | 0 | 1 | -2 | 6 | 9
CCCCc1nnc(NC(=O)c2ccc3[nH]c(=O)c(=O)[nH]c3c2)s1 | -1 | 18 | -2 | 46* | -1
CCOCCCn1c(=NC(C)=O)c(C(=O)OCC)cc2c(=O)n3ccccc3nc21 | 0 | 12 | -2 | 2 | -8
Cc1ccc(S(=O)(=O)c2nc(/C=C/c3ccccc3)oc2N2CCC(C(N)=O)CC2)cc1 | -1 | 6 | . | 19 | -4
COc1cccc(C2C3=C(CCCC3=O)Nc3[nH]n(-c4ccccc4)c(=O)c32)c1 (stereo unspecified) | 0 | 0 | 4 | 21 | -9
O=C(Nc1nnc(S(=O)(=O)N2CCCCC2)s1)c1cccc(Br)c1 | 0 | 0 | 4 | 10 | .
COc1ccc(C(=O)N/N=C\C(C)=C\c2ccccc2)cc1OC | 0 | -6 | . | 51* | -6
Cc1ccc(NC(=O)COc2cccc(Oc3ccccc3)c2)cc1S(=O)(=O)N1CCOCC1 | -1 | -1 | . | 0 | -3
O=C(NC1CCCC1)C(c1ccncc1)N(C(=O)Cn1nnc(-c2ccccc2F)n1)c1cccc(F)c1 (stereo unspecified) | 0 | -2 | 4 | 5 | 7
Nc1c(S(=O)(=O)c2cc(Cl)ccc2Cl)c2nc3ccccc3nc2n1CCN1CCOCC1 | i | 13 | -1 | 20 | -5
Cc1ccc(C(=O)N/N=C/c2cc(Br)ccc2O)cn1 | 2 | 4 | -2 | 17 | 15
Cc1ncc(CO)c(CNc2ccc(-c3nc4ccccc4[nH]3)cc2)c1O | -1 | 14 | -8 | 42* | -1
COc1ccc(-c2ccnc3c(C#N)cnn23)cc1 | 0 | 171* | 5 | 13 | -1
CCc1ccc2c(CN3CCc4ccccc43)cc(=O)oc2c1 | i | -1 | 3 | 4 | -5
COc1ccc(/C=N\NC(=O)CNC(=O)C2COc3ccccc3O2)cc1[N+](=O)[O-] (stereo unspecified) | -5 | -1 | 6 | -8 | -11
COc1ccc(/C=N/NC2=NS(=O)(=O)c3ccccc32)cc1OC | i | -3 | 1 | 35* | 4
Fc1ccc2nc(-c3ccc(CN4CCC(c5nc6ccccc6[nH]5)CC4)cc3)c(-c3ccccc3)nc2c1 | . | . | . | . | -17
C=C(C)COc1ccc(-c2nc(N)ncc2-c2ccc(OC)cc2)c(O)c1 | 0 | . | 5 | . | 4
COc1ccc(CCNC(=O)c2cc3c(=O)n4ccccc4nc3n(CCCN3CCOCC3)c2=N)cc1OC | -3 | 3 | 0 | 9 | -44

Source: PubChem (several laboratories)
